# PubChem BioAssay (NCATS)
# Inconclusive results are not listed. Where a call stands in place of a potency, no number is given. Calls of active or inactive are those of the source. The call rests on the fitted dose curve; in most records, active means well fitted inhibition curve with a large enough effect; inconclusive means small, poorly fitted or top-dose-only effect; inactive means flat fitted curve, though single readings scatter.
# Columns and labels:
# Experiment in all cases: qHTS profiling for inhibitors of Plasmodium falciparum proliferation (AID 504749); further: nearly all actives have a fitted effect of over 60% in size
# Conditions in all cases: P. falciparum in erythrocytes, SYBR Green DNA, 72 h; series mostly up to 28.7 µM
# [1] = system: ECU
# Method in brief: (§1)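 Three-day growth assay of blood-stage parasites in erythrocytes (0.3% parasitemia, 2.5% hematocrit) at 37 C, 5% CO2, quantified by SYBR Green DNA staining after overnight detergent lysis.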
# [2] = system: FAB9
# Method in brief: as §1
# [3] = system: GB4
# Method in brief: as §1
# [4] = system: HB3
# Method in brief: as §1
# [5] = system: ICS
# Method in brief: as §1
# [6] = system: JCK
# Method in brief: as §1
# [7] = system: N140
# Method in brief: as §1
# [8] = system: P93_24
# Method in brief: as §1
# [9] = system: P94_40
# Method in brief: as §1
# [10] = system: PAD
# Method in brief: as §1
# Potency means the concentration at half of the fitted maximal effect.
Structure (SMILES),Potency [1],Potency [2],Potency [3],Potency [4],Potency [5],Potency [6],Potency [7],Potency [8],Potency [9],Potency [10]
O=C(O)c1cc(=O)[nH]c(=O)[nH]1,inactive,inactive,inactive,inactive,inactive,inactive,inactive,inactive,inactive,inactive
CC(C)NCC(O)c1ccc(NS(C)(=O)=O)cc1 (stereo unspecified),inactive,inactive,inactive,inactive,inactive,inactive,inactive,inactive,inactive,inactive
NC(=O)c1cccnc1,inactive,inactive,inactive,inactive,inactive,inactive,inactive,inactive,inactive,inactive
Nc1[nH]c(=O)ncc1F,inactive,inactive,inactive,inactive,inactive,inactive,inactive,inactive,inactive,inactive
CCc1cc(C(N)=S)ccn1,inactive,inactive,inactive,inactive,inactive,inactive,inactive,inactive,inactive,inactive
COc1ccc2cc3[n+](cc2c1OC)CCc1cc2c(cc1-3)OCO2,1410 nM (active),708 nM (active),675 nM (active),1780 nM (active),1120 nM (active),3160 nM (active),1260 nM (active),562 nM (active),447 nM (active),1000 nM (active)
N=C(N)c1ccc(OCCCCCOc2ccc(C(=N)N)cc2)cc1,2000 nM (active),794 nM (active),338 nM (active),1260 nM (active),1000 nM (active),2510 nM (active),1000 nM (active),631 nM (active),1410 nM (active),1410 nM (active)
CC(C)(C#N)c1cc(Cn2cncn2)cc(C(C)(C)C#N)c1,inactive,inactive,inactive,inactive,inactive,inactive,inactive,inactive,inactive,inactive
CNS(=O)(=O)Cc1ccc2[nH]cc(CCN(C)C)c2c1,inactive,inactive,inactive,inactive,inactive,inactive,inactive,inactive,inactive,inactive
CN(CCOc1ccc(CC2SC(=O)NC2=O)cc1)c1ccccn1 (stereo unspecified),inactive,inactive,inactive,inactive,inactive,inactive,inactive,inactive,inactive,inactive
COc1nc(N)nc2c1ncn2[C@@H]1O[C@H](CO)[C@@H](O)[C@@H]1O,inactive,inactive,inactive,inactive,inactive,inactive,inactive,inactive,inactive,inactive
CCc1c2c(nc3ccc(OC(=O)N4CCC(N5CCCCC5)CC4)cc13)-c1cc3c(c(=O)n1C2)COC(=O)[C@]3(O)CC,inactive,inactive,inactive,inactive,inactive,inactive,inactive,inactive,inactive,inactive
C[C@]12C=CC(=O)C=C1CC[C@@H]1[C@@H]2C(=O)C[C@@]2(C)[C@H]1CC[C@]2(O)C(=O)CO,inactive,inactive,inactive,inactive,inactive,inactive,inactive,inactive,inactive,inactive
CCCc1cc(C(N)=S)ccn1,inactive,inactive,inactive,inactive,inactive,inactive,inactive,inactive,inactive,inactive
Cc1cccc(Nc2ccncc2S(=O)(=O)NC(=O)NC(C)C)c1,inactive,inactive,inactive,inactive,inactive,inactive,inactive,inactive,inactive,inactive
OC(Cn1cncn1)(Cn1cncn1)c1ccc(F)cc1F,inactive,inactive,inactive,inactive,inactive,inactive,inactive,inactive,inactive,inactive
CN(C)CCc1c[nH]c2ccc(CS(=O)(=O)N3CCCC3)cc12,inactive,inactive,inactive,inactive,inactive,inactive,inactive,inactive,inactive,inactive
Cc1nnc(NS(=O)(=O)c2ccc(N)cc2)s1,inactive,inactive,inactive,inactive,inactive,inactive,inactive,inactive,inactive,–
NC(=O)N1c2ccccc2CC(=O)c2ccccc21,inactive,inactive,inactive,inactive,inactive,inactive,inactive,inactive,inactive,inactive
Cc1ncc([N+](=O)[O-])n1CCO,inactive,inactive,inactive,inactive,inactive,inactive,inactive,inactive,inactive,inactive
CCN(C)C(=O)Oc1cccc([C@H](C)N(C)C)c1,inactive,inactive,inactive,inactive,inactive,inactive,inactive,inactive,inactive,inactive
COC(=O)Nc1nc2ccc(Sc3ccccc3)cc2[nH]1,inactive,inactive,inactive,inactive,inactive,inactive,inactive,inactive,inactive,inactive

Structure (SMILES),Potency [1],Potency [2],Potency [3],Potency [4],Potency [5],Potency [6],Potency [7],Potency [8],Potency [9],Potency [10]
COc1ncnc(NS(=O)(=O)c2ccc(N)cc2)c1OC,inactive,inactive,inactive,inactive,inactive,inactive,inactive,inactive,inactive,inactive
Cc1ccnc2c1NC(=O)c1cccnc1N2C1CC1,inactive,inactive,inactive,inactive,inactive,inactive,inactive,inactive,inactive,inactive
Cn1nnc2c(C(N)=O)ncn2c1=O,inactive,inactive,inactive,inactive,inactive,inactive,inactive,inactive,inactive,inactive
CN1CCN(c2c(F)cc3c(=O)c(C(=O)O)cn(CCF)c3c2F)CC1,inactive,inactive,inactive,inactive,inactive,inactive,inactive,inactive,inactive,inactive
CC[C@H](NC(C)C)[C@H](O)c1ccc(O)c2[nH]c(=O)ccc12,inactive,inactive,inactive,inactive,inactive,inactive,inactive,inactive,inactive,inactive
O=P(O)(O)C(O)(Cc1cccnc1)P(=O)(O)O,inactive,inactive,inactive,inactive,inactive,inactive,inactive,inactive,inactive,inactive
CCCN[C@H]1CCc2nc(N)sc2C1,inactive,inactive,inactive,inactive,inactive,inactive,inactive,inactive,inactive,inactive
CNC1CCCN(c2c(F)cc3c(=O)c(C(=O)O)cn(C4CC4)c3c2OC)C1 (stereo unspecified),inactive,inactive,inactive,inactive,inactive,inactive,inactive,inactive,inactive,inactive
Nc1nc(N)c2nc(CNc3ccc(C(=O)NC(CCC(=O)O)C(=O)O)cc3)cnc2n1 (stereo unspecified),inactive,inactive,inactive,inactive,inactive,inactive,inactive,inactive,inactive,inactive
COc1c(N2CCNC(C)C2)c(F)cc2c(=O)c(C(=O)O)cn(C3CC3)c12 (stereo unspecified),inactive,inactive,inactive,inactive,inactive,inactive,inactive,inactive,inactive,inactive
NCCCC(O)(P(=O)(O)O)P(=O)(O)O,inactive,inactive,inactive,inactive,inactive,inactive,inactive,inactive,inactive,inactive
CC(N)C12CC3CC(CC(C3)C1)C2 (stereo unspecified),inactive,inactive,6750 nM (active),inactive,inactive,–,–,–,–,inactive
CN1CCN(c2c(F)cc3c(=O)c(C(=O)O)cn4c3c2OCN4C)CC1,inactive,inactive,inactive,inactive,inactive,inactive,inactive,–,inactive,inactive
O=c1cc(O)c(Cl)c[nH]1,inactive,inactive,inactive,inactive,inactive,inactive,inactive,inactive,inactive,inactive
COc1cnc(NS(=O)(=O)c2ccc(N)cc2)nc1,inactive,inactive,inactive,inactive,inactive,inactive,inactive,–,inactive,inactive
O=NN(CCCl)C(=O)NC1CCCCC1,inactive,inactive,inactive,inactive,inactive,inactive,inactive,inactive,inactive,inactive
CNNCc1ccc(C(=O)NC(C)C)cc1,inactive,inactive,inactive,inactive,–,inactive,inactive,inactive,inactive,inactive
COc1cc(NCc2ccc3nc(N)nc(N)c3c2C)cc(OC)c1OC,5 nM (active),4.5 nM (active),1.5 nM (active),31.6 nM (active),794 nM (active),7080 nM (active),447 nM (active),398 nM (active),891 nM (active),316 nM (active)
CC1=NN(c2ccccc2)C(=O)C1,inactive,inactive,inactive,inactive,–,inactive,inactive,inactive,inactive,inactive
NC(N)=NC(N)=NCCc1ccccc1,inactive,inactive,inactive,inactive,inactive,inactive,inactive,inactive,inactive,inactive
CN(C)c1ccc(C(=C2C=CC(=[N+](C)C)C=C2)c2ccc(N(C)C)cc2)cc1,355 nM (active),355 nM (active),239 nM (active),631 nM (active),251 nM (active),631 nM (active),355 nM (active),316 nM (active),282 nM (active),355 nM (active)
